Data from the OligoGym collection.

These sequences were tested against KIAA0564 (assay: pooled miR-30 sensor sort-seq; sequence = guide strand). Details: shRNA.
Note: reference of the scale not given here.

| Sequence | sensor-assay potency score (higher = more potent) |
| --- | --- |
| TTGTGGAGGAGTAACATCTTTT | -1.09 |
| TTAACCTTTGCAATACAGCAAG | -0.99 |
| ATCAACAGTAACAACACCGCTT | 0.22 |
| TCTTTGTAGAACACCAGCCAGT | -0.952 |
| TAGAACATCCAGCACAGTCAGG | -1.28 |
| TAACAACTTAAGTTGGTCCTTG | 0.426 |
| TTTGCCAGAACAATCATCCTAA | 0.448 |

Each sequence was assayed against KIAA0664 in the same assay as above. Details: shRNA.

| Sequence | sensor-assay potency score (higher = more potent) |
| --- | --- |
| TTTCTTCTGCAGCACAGCGAAG | -1.66 |
| TTGGAGACCAGCTCGTCGGCGG | -0.677 |
| TTGACGTGCTTGACCACGGGGA | -0.0674 |
| TGCATCTTGGTCTCCTCGCTGG | -0.849 |
| TTGCTCTCGTAGACTCGGGCGA | -0.673 |
| TTGCACTCGACCGAGGAGCAGA | -0.997 |
| TACGTCTTGAAGATGTGCTTGG | 0.188 |
| AAGTTCTTCTTGAAGGTCGGGC | -0.0493 |
| TTCTTCTTGAAGGTCGGGCTGA | -0.121 |
| TTGAAGGTCGGGCTGATCTGGT | -0.0579 |
| TTTTCTTCTGCAGCACAGCGAA | -0.902 |
| TTGAGCACGTCCTCCTCGGTGA | -0.45 |

These sequences were tested against KIAA0930 in the same assay as above. Details: shRNA.

| Sequence | sensor-assay potency score (higher = more potent) |
| --- | --- |
| TTATGGATGTGAATGTCCCCGC | -0.555 |
| TAAGTGTGCATAGAGAAGGAAG | -1.42 |
| TTCTTCATCTCAGCGATCCGGT | -0.0677 |
| TTCAGCTTCAGCCAGGACCCGA | -1.04 |
| TTCTCCATGAAGTAGGTGGAGA | -1.12 |
| TTTGTCACTAGCCACCAGCTCC | -0.835 |
| TTCTTGAGCGCCTCGTAGCGGA | -0.914 |
| TTGCTGTACTTGTAGAAGCCAA | -0.811 |
| TCACCTGTAGACACTCGGCTGA | -0.216 |
| ATAGAAAAGCATGTCGTCCTGC | 0.0437 |
| AAGTAGGTGGAGAACATCCAAG | -1.37 |
| AAAAGCATGTCGTCCTGCCGGG | -0.426 |

Each sequence was assayed against KIAA1217 in the same assay as above. Details: shRNA.

| Sequence | sensor-assay potency score (higher = more potent) |
| --- | --- |
| TTTGCTTGAACTTCCATTCTGT | 0.925 |
| TTTTTGTCTCTCTTGCTCCACT | -0.52 |
| TTCTTCAATGAACAAGCTCTGC | -0.544 |
| TTTTTTTAAATGTAACTCCGAC | -0.293 |
| TTTCTCGATAGACACTGCCCTG | -1.06 |
| TGAACTTCCATTCTGTGCCTTG | 0.302 |
| TACACTTTGAGGAGTGATCTGT | 0.221 |
| TTGAACTTCCATTCTGTGCCTT | 0.894 |
| TTTCCCATTATAGTGATCCAGA | -1.06 |
